What was measured:
Assay in all cases: PBM binding z-score (relative to random genomic background probes); higher = stronger binding; sequences stand for … in GC…GCGATTGACAGCGTAGAATGAAGG
[1] = tested on: PPARg:RXRa DBDmut IVT, anti-RXR (DBD mutation: RXRa K156A/R161A, NR concentration 270 nM, RXRa partner concentration 90 nM)
Procedure, shortened: (§1)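 Binding z-scores were set against random background probes. The data came from custom Agilent 4×180K protein-binding microarrays carrying double-stranded probes with 34-nt variable regions, incubated 1 h with ligand-free nuclear receptor dimers. Partner-specific antibodies detected binding, and scanned fluorescence was regression-normalized.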

[2] = tested on: PPARg:RXRa IVT, anti-PPARg (NR concentration 270 nM, RXRa partner concentration 90 nM)
Procedure, shortened: as §1

[3] = tested on: PPARg DBDmut:RXRa IVT, anti-PPARg (DBD mutation: PPARg1 K132A/R137A, NR concentration 270 nM, RXRa partner concentration 90 nM)
Procedure, shortened: as §1

[4] = tested on: PPARg DBDmut IVT, anti-PPARg (DBD mutation: PPARg1 K132A/R137A, NR concentration 270 nM)
Procedure, shortened: as §1

[5] = tested on: PPARg homodimer (NR concentration 180 nM)
Procedure, shortened: as §1

[6] = tested on: PXR:RXRa (NR concentration 270 nM, RXRa partner concentration 90 nM)
Procedure, shortened: as §1

[7] = tested on: PXR homodimer (NR concentration 270 nM)
Procedure, shortened: as §1

[8] = tested on: RARa:RXR (NR concentration 270 nM, RXRa partner concentration 90 nM)
Procedure, shortened: as §1

[9] = tested on: RARa homodimer (NR concentration 270 nM)
Procedure, shortened: as §1

[10] = tested on: RARb:RXRa (NR concentration 270 nM, RXRa partner concentration 90 nM)
Procedure, shortened: as §1

Row | Sequence | PBM binding z-score [1] | PBM binding z-score [2] | PBM binding z-score [3] | PBM binding z-score [4] | PBM binding z-score [5] | PBM binding z-score [6] | PBM binding z-score [7] | PBM binding z-score [8] | PBM binding z-score [9] | PBM binding z-score [10]
1 | TCTTGTAGATCAAGCAGGTTAAAAAAGCCTGAGT | 1.71 | 0.721 | 0.175 | 0.427 | 0.249 | 0.876 | 0.157 | 0.523 | 0.0055 | 0.189
2 | CTCGAAAGGTCGGTTGAGGTGAGTATTCGGATAA | 0.311 | 0.955 | -0.267 | 0.135 | 1.02 | 3.05 | -0.0873 | 2.04 | 0.255 | 3.25
3 | GCTAGCAGGCCATTTGGCTCACTCAATGACGGGC | 0.892 | -0.288 | -1.29 | -1.19 | -1.62 | -1.01 | -0.87 | -0.778 | -0.899 | -0.0959
4 | TAGCCTAGGTCATTGGGCCCGTATAGTACGCATC | 1.78 | 3.02 | 0.545 | -0.654 | 0.54 | 1.75 | 0.165 | 2 | -0.326 | 3.74
5 | GGAACGAGGGCATGCGAGTTGATAGCATGGCGAT | 2.78 | 1.98 | -0.352 | -0.663 | -0.621 | 3.59 | 0.407 | 0.73 | -0.824 | 1.91
6 | TCTGGTTGGTCAAAGGTCACACACTCGAAATGCG | 3.03 | 5.67 | 2.56 | 3.21 | 7.5 | 6.15 | 2.71 | 7.76 | 4.92 | 4.96
7 | CCTACTGGGCCAAGGTCATTGAACAGTCAAAGCA | 3.68 | 4.69 | -0.3 | -0.825 | 1.5 | 3.32 | 0.99 | 3.5 | -0.309 | 3.5
8 | ATACAAAGGTGATCGTGAGGTCGTTGATACTAAC | 1.15 | 2.15 | 1.05 | 0.894 | 1.53 | 4.07 | 1.38 | 3 | 1.26 | 2.54
9 | TCTTGTAGATCAAGCAGGTTAAGAAGGCCTGAGT | 1.58 | 0.43 | 0.564 | 0.0402 | 0.079 | 0.386 | 0.0272 | 0.642 | -0.212 | 0.128
10 | CCTCGGAGGACAGAAGGTCAGAGCTGTCCGCTTT | 0.195 | -0.199 | -1.36 | -1.28 | 1.06 | 1.35 | -0.13 | 1.93 | 0.441 | 2.89
11 | TAGCCTAGGTCGGATCGGGCCAGTATACGCTATA | -0.693 | -0.327 | -0.89 | -0.506 | -1.19 | -0.228 | -0.533 | 0.382 | -0.683 | 0.204
12 | TCTATTAGTTGCAGGGCAACCGACGAGTCCGTTT | 2.17 | 1.01 | 0.15 | 1.26 | 0.494 | 0.353 | 0.498 | 0.391 | 0.736 | 0.851
13 | GATACAGGGTCAGCTAGAGGCGAGAGTATGGAAA | 1.45 | 2.17 | -0.6 | -0.459 | 1.77 | 2.25 | -0.498 | 3.52 | 0.0279 | 4.1
14 | AGAACGAGGGCAATGAGTTGATACCACGGGTGGC | 3.03 | 2.47 | 0.451 | 0.33 | 0.443 | 1.66 | 5.24 | 0.38 | -0.193 | 2.19
15 | CCAACTAGGTCAAGAGGTCAAAGTCCGCTTCCCG | 8.09 | 8.02 | 4.07 | 5.47 | 8.09 | 6.37 | 2.79 | 8.12 | 3.13 | 5.34
16 | AGAATGTGGTTATTAAGATCAGGGAATTGCGGTC | 0.321 | 0.232 | 0.301 | 1.09 | 1.35 | -0.0244 | 0.763 | 0.105 | 1.37 | 0.11
17 | CGAAGTAGGTCAGAACAGGACAGTGAAGGATGAT | 7.52 | 7.53 | 0.926 | 0.783 | 1.04 | 0.897 | -0.0169 | 0.781 | 0.475 | 2.75
18 | CCAGACAGGGGAAAGGTAACTCAGTCTGGTACGC | -0.0945 | 0.279 | -0.482 | -1.01 | 0.356 | 0.0184 | -0.106 | 0.15 | -0.374 | 0.202
19 | CAAACTGGGTCACGAAAGGTCAAAGTCGAATGAC | 8.29 | 8.88 | 2.86 | 1.62 | 5.34 | 7.09 | 2.6 | 7.48 | 2.73 | 5.56
20 | TCTTGTCGATCAAGCAGGTTAAGAAAGCCTGAGT | 0.974 | 0.231 | -0.395 | 0.403 | -0.519 | 0.505 | -0.0537 | 0.33 | -0.429 | 0.222
21 | CTACCATGGTGAACAAGGTCGTTGATTACTATTC | 0.666 | 0.434 | 0.343 | 0.226 | 0.387 | 1.56 | 0.655 | 1.43 | 0.262 | 0.627
22 | CCAACTGGGGCATAAGGTTACCATAAGCCAGCCC | 4.69 | 5.04 | 0.045 | -0.438 | 0.423 | 0.561 | -0.309 | 1.32 | 0.288 | 1.6

Row | Sequence | PBM binding z-score [1] | PBM binding z-score [2] | PBM binding z-score [3] | PBM binding z-score [4] | PBM binding z-score [5] | PBM binding z-score [6] | PBM binding z-score [7] | PBM binding z-score [8] | PBM binding z-score [9] | PBM binding z-score [10]
23 | TCTTATAGATCAGCAGGTTAAGAAAGCTGGCCAA | 1.67 | 0.0176 | 0.00144 | -0.0268 | 0.0461 | 0.161 | -0.509 | 0.109 | -0.091 | 0.115
24 | CAGCCTAGGTCGGGGCCAGTATAGGAGGAACGTT | -0.532 | -0.678 | -0.979 | -1.04 | -0.152 | -0.445 | -0.795 | -0.269 | -1.01 | 1.02
25 | ATCGAAAGGTCGAGGTGGGTATAGAGAAAGGGAA | 0.271 | 1.55 | 0.846 | 1.16 | 2.17 | 2.99 | 0.988 | 3.5 | 1.9 | 4.34
26 | GGAAAGAGGGCAAAGTTGATAGCATCTGTCGACG | 3.73 | 3.74 | 1.03 | -0.31 | 1.67 | 1.77 | 0.468 | 2.25 | 0.527 | 2.77
27 | ATCTCTAGGTAAAGATAGTGCAGTGAATGCAAAT | 1.33 | 1.62 | 0.773 | 0.751 | -0.52 | -0.0642 | -0.041 | 0.189 | 0.661 | -0.164
28 | GCTATTAGTTGAGAGGGCAACCGAATGATTCTCG | 0.549 | 0.28 | 0.117 | -0.0279 | 0.87 | 0.651 | -0.0553 | 0.826 | 0.278 | 1.4
29 | CCTAGCTGGCCAGGGTCACTCAAGCATTTCGCTT | -0.189 | -0.187 | -0.962 | -0.97 | 0.811 | 2.53 | -0.342 | 3.04 | -0.133 | 2.35
30 | GGAACGAGGGCAATGTTGATAGCATCTGTCGACG | 3.67 | 2.77 | 0.286 | -0.167 | 0.467 | 0.63 | 0.108 | 0.572 | -0.191 | 2.13
31 | CCTGCTAGGTCAATGGTTAGCTAAAGCAGCTCGC | 4.4 | 3.57 | -0.722 | -1.05 | 0.942 | 0.745 | -0.456 | 1.29 | -0.0432 | 3.74
32 | ATCGAAAGGTCGGGGTGAGTATAGAGAAAGGGAA | 1.56 | 2.45 | 1.09 | 2.25 | 1.98 | 2.77 | 1.39 | 3.03 | 1.53 | 3.83
33 | ATTGAAAGGTCGAGGTGAGTATAGAGAAAGGGAA | 0.763 | 2.77 | 1.27 | 1.65 | 2.49 | 2.7 | 0.738 | 3.64 | 1.83 | 4.28
34 | GCTTGTAGATCAAGGTTTAGAAAGACTAAGCTAA | 1.06 | 0.361 | -0.41 | 0.0012 | -0.0341 | -0.479 | -0.437 | -0.166 | 0.111 | -0.486
35 | ATAAGTAGGTTAAGGGTCATTCAGGTTGGTTCGC | 7.68 | 7.64 | 2.34 | 2.31 | 5.84 | 5.44 | 4.03 | 6.12 | 3 | 3.75
36 | TCTTGTAGATGAAGCAGGTTAAGAAAGCCTGAGT | 1.86 | 0.0295 | 0.394 | -0.11 | 0.107 | 0.195 | 0.164 | 0.228 | -0.232 | -0.0996
37 | CCTATTAGTTGACCATAAGGTCAACCGAAGCTCG | 1.02 | 2.48 | 2.56 | 1.37 | 4.93 | 4.62 | 2.57 | 5.3 | 3.95 | 3.72
38 | GCGACTGGGGCATCAGCCGGTTACCATAACTTAA | 3.39 | 2.34 | -1.15 | -1.34 | -0.348 | -0.89 | -0.327 | -0.651 | -1.07 | 0.332
39 | TAGCCTAGGTCAGATCGGGCCAGTATCCGCTATA | 0.546 | 1.41 | -0.474 | -1.24 | 0.0691 | 0.834 | -0.885 | 1.1 | -1.32 | 3.02
40 | CCTACTGGGCCAAGGGTCATTGATTCCAATGCTC | 3.29 | 5.63 | 0.63 | -0.667 | 1.67 | 3.15 | -0.275 | 3.87 | 0.1 | 3.06
41 | CCGACTGGGGCGGAAAGGTTACCATACCATCCGG | -0.0321 | 0.59 | -0.91 | -0.926 | 0.423 | 1.17 | -0.39 | 1.96 | -0.133 | 1.43
42 | CGTCCAAGGCCATAGGAGGTCAGTGAAGACAGAT | 0.496 | 1.69 | -0.275 | -0.658 | 0.925 | 3.03 | 1.16 | 2 | -0.0451 | 2.9
43 | ATCTCTAGGTAAAAGTTCAGTAAATCCCGAGGAT | 1.87 | 3.76 | 1.75 | 1.54 | 1.88 | 1.8 | 1.71 | 1.47 | 1.92 | 2.41
44 | AGTCAAAGTTCACTAGGTAACGTATGATTCAGCT | 2.65 | 4.66 | 1.13 | 1.39 | 2.15 | 3.83 | 2.69 | 2.93 | 1.04 | 4.76
